Screening results (PubChem)
The list is a sample of the results.
aSyn UTR act: Activators working through SNCA 5'UTR binding (MLPCN); alpha-synuclein 5'UTR reporter, activators screen; activity score, % (tested at 7.5 µM), hits read low; 300,000 tested, 7.1% active; AID 1814; in the data active = activity score below about -60%
Large screens that a line does not name were inactive.

Cc1cc(C)c2sc(NNC(=O)c3ccc(S(=O)(=O)N4CCc5ccccc5C4)cc3)nc2c1	none
COc1cccc(CNc2ccc3c(c2)CCC3)c1	aSyn UTR act -166.8
Cc1ccc2nc(NC(=O)COC(=O)c3ccco3)sc2c1	aSyn UTR act -96.9
CN(C)c1ccc(/C=C/c2nc3ccccc3s2)cc1	none
CCCc1ccc(-c2cc(NC(=O)CSc3nnc(N)s3)n(-c3ccccc3)n2)cc1	aSyn UTR act -146
Cc1cc(/C=C\c2ccccc2)nc2ccccc12	aSyn UTR act -215.6
Cc1ccc(-c2cc(N)nc(-c3ccccc3)c2)cc1	aSyn UTR act -86.9
COc1ccccc1C(=O)Nc1cccc2cccnc12	aSyn UTR act -81
CN(C)CCNC(=O)C(=O)Nc1ccc2c(c1)N(S(=O)(=O)c1cccs1)CCC2	aSyn UTR act -63
CC(=O)Nc1nc2c(C)cc(NC(=O)C3CCCCC3)cc2s1	aSyn UTR act -96.3
O=C1c2ccccc2C(=O)C1c1nccc2ccccc12	none
COc1cccc2sc(Nc3nc(-c4ccncc4)cs3)nc12	none
O=C(Nc1nnc(-c2ccccc2)s1)c1ccccc1F	aSyn UTR act -152
CC(=O)Nc1ccc(Oc2nc(-c3ccccn3)nc3ccccc23)cc1	aSyn UTR act -115
Cc1ccc(CSCC(=O)Nc2ccccc2C(=O)O)cc1	aSyn UTR act -94
CCCCNC(=O)N(C)c1nc2ccccc2s1	aSyn UTR act -133
COc1cccc(/C=C/C(=O)c2ccc(NC3=NCCCS3)cc2)c1	aSyn UTR act -101.4
O=C(CCn1nnc2ccccc21)N1CCN(c2ccccc2)CC1	aSyn UTR act -119
O=C(N/N=C\c1ccc(Oc2ccccc2)cc1)c1csnn1	aSyn UTR act -95.9
O=C(CCl)Nc1cccc(S(=O)(=O)N2CCCCCC2)c1	aSyn UTR act -92
COc1ccc(OC)c(N/C(C)=C/C(=O)c2ccccc2)c1	aSyn UTR act -112.7
COc1ccc(-c2nc(-c3ccc(Br)cc3)no2)c(OC)c1	aSyn UTR act -105
CCc1ccc(NC(=S)Nc2cccc(OC)c2)cc1	aSyn UTR act -108.6
O=c1oc2ccccc2cc1-c1cn2ccccc2n1	none
Cc1ccc(O)c(NC(=O)c2noc(C(C)C)c2[N+](=O)[O-])c1	aSyn UTR act -86
COc1ccc2c(C)nc(Nc3nc(-c4ccccc4)cc(=O)[nH]3)nc2c1	aSyn UTR act -635
COc1ccccc1OCc1csc(NC(=O)c2ccco2)n1	aSyn UTR act -108
Cc1ccc2cc3cc(C(=O)N4CCCCC4C)oc3nc2c1 (stereo not given)	aSyn UTR act -199.7
CC(C)(C)c1ccc(-c2noc(CCC(N)=O)n2)cc1	none
CCOc1ccc(NC(=O)N2CCC(c3nc4ccccc4[nH]3)CC2)cc1	aSyn UTR act -71.1
CC(=O)Nc1cccc(C(=O)/C=C/c2ccc(F)cc2)c1	aSyn UTR act -103
CCN1C(=S)SC(=O)C1=C1C=C(C)N(CCO)C(C)=C1	aSyn UTR act -165
Brc1ccc(Nc2nc(-c3cccnc3)cs2)cc1	aSyn UTR act -161
O=C(c1ccc2c(c1)OCCCO2)c1cccs1	aSyn UTR act -118
C=CCSc1nncn1/N=C/c1ccc(OC)cc1	aSyn UTR act -99
O=C(N/N=C/c1c[nH]c2ccccc12)c1cccs1	aSyn UTR act -127.2
CC(C)OC(=O)Cn1nnc2c(cnn2-c2ccccc2)c1=O	aSyn UTR act -98
COc1cccc(Nc2ncnc3nc[nH]c23)c1	aSyn UTR act -83
CC1=NN(c2ccccc2)C(=O)/C1=C/c1ccc[nH]1	aSyn UTR act -181
C/C(=C\C(=O)c1ccccc1)Nc1ccc2c(c1)OCO2	aSyn UTR act -115
CSc1ccc(C(=O)/C=C/c2ccc(N)cc2)cc1	aSyn UTR act -204
COc1ccc(-n2c(C)cc(C(=O)CCl)c2C)cc1	none
CC1=NN(C(N)=S)C(=O)C1N=Nc1cccc(Cl)c1C (stereo not given)	aSyn UTR act -184
O=C(NC(=S)Nc1cccc([N+](=O)[O-])c1)c1ccccc1	aSyn UTR act -169.5
O=C(CCc1nnc(C2CCCCC2)o1)N1CCN(c2ccccc2F)CC1	aSyn UTR act -112
Cc1ccc2c(c1)OC(c1ccc3c(c1)OCCO3)CC2=O (stereo not given)	aSyn UTR act -151.0
N/C(=N\N=C\c1cccc(O)c1)c1nonc1N	aSyn UTR act -105.6
CCOc1ccc(NC(=O)c2ccc3snnc3c2)cc1	aSyn UTR act -120
O=C(Nc1ccc2c(c1)OCO2)Nc1ccc2c(c1)OCO2	aSyn UTR act -129
CN(C)CCSc1nnc(-c2ccccc2)o1	aSyn UTR act -71.1
CC1CCCC(C)N1C(=O)c1cc(-c2ccc3c(c2)OCO3)on1 (stereo not given)	aSyn UTR act -131
Cc1ccc(C(=O)Nc2sc3c(c2C#N)CCCCC3)cc1C	aSyn UTR act -191
O=c1[nH]c(Nc2ccccn2)cc2ccccc12	aSyn UTR act -112
O=C(COn1nnc2ccccc21)N1CCN(Cc2ccccc2)CC1	aSyn UTR act -66
Cc1ccc(-c2cc(=O)c3cc(Cl)ccc3[nH]2)cc1	aSyn UTR act -92.3
Cc1cccc(NS(=O)(=O)c2ccc(-c3cnc(C4CC4)o3)cc2)c1C	none
CCCOc1ccc(C(=O)Nc2ccccc2[N+](=O)[O-])cc1	aSyn UTR act -401
CC(C)C1CC(=O)NC(SCC(=O)Nc2ccc(Br)cc2)=C1C#N (stereo not given)	aSyn UTR act -74
Cc1ccc(-c2nnc(-c3cccc(Br)c3)o2)cc1	aSyn UTR act -159
Cc1c(-c2ccccc2)[n+](=O)c(-c2ccc(Br)cc2)c(C)n1[O-]	aSyn UTR act -102
C(=C\c1ccccc1)/C=N/Nc1nc2ccccc2[nH]1	aSyn UTR act -275
Cc1ccc(C(=O)N/C(=C\c2ccc(-c3ccc(Cl)cc3)o2)C(=O)NCCCN(C)C)cc1	none
Cc1ccc(-c2csc(NC(=O)COC(=O)c3cccc(S(=O)(=O)N4CCOCC4)c3)n2)cc1	aSyn UTR act -93
CCOC(=O)/C(C#N)=C(C)/C=C1\Sc2ccccc2N1CC	aSyn UTR act -105
Fc1ccc(/C=N/Nc2nc3ccccc3[nH]2)cc1F	aSyn UTR act -159
O=C(Nc1nc2c(F)cc(F)cc2s1)C1CC1	aSyn UTR act -107
Cc1ccc(OCC(=O)c2cc(C)n(C3CC3)c2C)c([N+](=O)[O-])n1	aSyn UTR act -94.0
O=C(NC(=S)Nc1ccc(N2CCOCC2)c(Cl)c1)c1cccs1	aSyn UTR act -110
O=C(c1ccccc1)c1ccc(Cn2cc(-c3ccccc3)nn2)cc1	aSyn UTR act -135
CCN(CC)c1ccc(C(=O)Nc2cccc(F)c2)cc1	aSyn UTR act -77
CN(C)CCN(C(=O)c1ccc(N2C(=O)CCC2=O)cc1)c1nc2cc3c(cc2s1)OCCO3	aSyn UTR act -75
CCN(CC)c1nc(Nc2ccc(Cl)cc2)nc(OCC#N)n1	none
Cc1cc(C)nc(NC(=O)c2c(F)c(F)c(F)c(C(=O)Nc3cc(C)cc(C)n3)c2F)c1	aSyn UTR act -69.7
Cc1ccc2nc(-c3ccc(NC(=S)NC(=O)CC(C)C)cc3)sc2c1	aSyn UTR act -177.7
Cc1[nH]c2ccccc2c1C(=O)CSc1ccccc1	aSyn UTR act -86
CC(C)Cc1cc(C(=O)Nc2ccc3c(c2)OCO3)no1	aSyn UTR act -184
O=C(O)c1ccc2c3c(ncnc13)-c1ccccc1C2=O	none
